# Measurements as given in publication PMC7862700, “An all-to-all approach to the identification of sequence-specific readers for epigenetic DNA modifications on cytosine”.
# Key:
# Assay in all cases: DAPPL (digital affinity profiling via proximity ligation, sequencing); 10 mM Tris-HCl pH 7.5, 50 mM NaCl, 1 mM DTT, 4% glycerol, room temperature, 30 min; GST-TFs on glutathione beads, 16-mer random dsDNA library, 0.1% formaldehyde crosslink after washing; high values mean tight binding
# FLI1 = target: T1, FLI1 (Homo sapiens, UniProt Q01543 1-452); details: protein: recombinant; tags: N-terminal GST; dsDNA, one strand shown
# T1 sequence: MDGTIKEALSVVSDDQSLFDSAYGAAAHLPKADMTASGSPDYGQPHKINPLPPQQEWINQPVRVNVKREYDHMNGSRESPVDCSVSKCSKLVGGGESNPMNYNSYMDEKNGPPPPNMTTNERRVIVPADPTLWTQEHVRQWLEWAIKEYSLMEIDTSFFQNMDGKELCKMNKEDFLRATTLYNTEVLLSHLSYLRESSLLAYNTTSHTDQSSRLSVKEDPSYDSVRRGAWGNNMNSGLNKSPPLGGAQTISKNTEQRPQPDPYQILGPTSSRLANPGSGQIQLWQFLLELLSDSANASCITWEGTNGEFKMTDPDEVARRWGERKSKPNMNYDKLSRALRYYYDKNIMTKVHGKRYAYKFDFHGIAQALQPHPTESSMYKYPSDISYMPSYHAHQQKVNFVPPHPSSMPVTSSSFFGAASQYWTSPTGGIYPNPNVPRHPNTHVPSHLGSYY
# Procedure, shortened: (§1)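 The binding signal reported is, for every hexamer, its read frequency for a factor over its read frequency for the tag-only sample. Reads came from pools of yeast-expressed, GST-fused human transcription factors on glutathione beads, barcoded with DNA and mixed with that sample, which were incubated with 200 nmole of a random double-stranded 16-mer DNA library in Tris/NaCl/DTT/glycerol buffer at room temperature for 30 min. After washing, the pools were crosslinked with 0.1% formaldehyde, proximity-ligated with BsaI/T4 ligase for 1 h at 37 °C, PCR-amplified and sequenced on an Illumina NextSeq500.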
# ELK1 = target: T2, ELK1 (Homo sapiens, UniProt P19419 1-428); details: protein: recombinant; tags: N-terminal GST; dsDNA, one strand shown
# T2 sequence: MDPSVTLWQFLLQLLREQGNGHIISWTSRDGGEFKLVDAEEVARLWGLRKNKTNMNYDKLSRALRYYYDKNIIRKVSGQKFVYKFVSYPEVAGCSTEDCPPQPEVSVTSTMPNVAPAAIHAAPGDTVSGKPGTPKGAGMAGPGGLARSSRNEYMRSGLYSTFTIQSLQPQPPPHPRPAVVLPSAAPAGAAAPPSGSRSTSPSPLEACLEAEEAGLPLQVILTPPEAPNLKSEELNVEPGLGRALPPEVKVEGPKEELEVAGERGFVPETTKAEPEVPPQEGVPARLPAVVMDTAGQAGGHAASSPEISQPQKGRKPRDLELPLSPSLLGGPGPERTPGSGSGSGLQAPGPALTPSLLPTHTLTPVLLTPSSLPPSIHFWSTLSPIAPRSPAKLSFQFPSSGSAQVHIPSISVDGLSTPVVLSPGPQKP
# Procedure, shortened: as §1
# GABPA = target: T3, GABPA (Homo sapiens, UniProt Q06546 1-454); details: protein: recombinant; tags: N-terminal GST; dsDNA, one strand shown
# T3 sequence: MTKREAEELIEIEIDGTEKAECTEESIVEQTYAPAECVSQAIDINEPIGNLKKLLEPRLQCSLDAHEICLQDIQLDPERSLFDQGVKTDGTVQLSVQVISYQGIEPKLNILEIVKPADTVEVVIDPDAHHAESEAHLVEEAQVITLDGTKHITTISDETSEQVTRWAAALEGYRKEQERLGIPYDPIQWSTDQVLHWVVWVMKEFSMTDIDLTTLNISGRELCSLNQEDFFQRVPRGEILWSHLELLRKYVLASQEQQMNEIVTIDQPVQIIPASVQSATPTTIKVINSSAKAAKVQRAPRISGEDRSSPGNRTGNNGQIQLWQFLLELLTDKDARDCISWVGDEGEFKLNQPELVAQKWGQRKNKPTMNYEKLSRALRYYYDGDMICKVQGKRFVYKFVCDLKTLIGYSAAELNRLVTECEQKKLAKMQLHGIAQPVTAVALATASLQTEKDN
# Procedure, shortened: as §1
# ERG = target: T4, ERG (Homo sapiens, UniProt P11308 1-479); details: protein: recombinant; tags: N-terminal GST; dsDNA, one strand shown
# T4 sequence: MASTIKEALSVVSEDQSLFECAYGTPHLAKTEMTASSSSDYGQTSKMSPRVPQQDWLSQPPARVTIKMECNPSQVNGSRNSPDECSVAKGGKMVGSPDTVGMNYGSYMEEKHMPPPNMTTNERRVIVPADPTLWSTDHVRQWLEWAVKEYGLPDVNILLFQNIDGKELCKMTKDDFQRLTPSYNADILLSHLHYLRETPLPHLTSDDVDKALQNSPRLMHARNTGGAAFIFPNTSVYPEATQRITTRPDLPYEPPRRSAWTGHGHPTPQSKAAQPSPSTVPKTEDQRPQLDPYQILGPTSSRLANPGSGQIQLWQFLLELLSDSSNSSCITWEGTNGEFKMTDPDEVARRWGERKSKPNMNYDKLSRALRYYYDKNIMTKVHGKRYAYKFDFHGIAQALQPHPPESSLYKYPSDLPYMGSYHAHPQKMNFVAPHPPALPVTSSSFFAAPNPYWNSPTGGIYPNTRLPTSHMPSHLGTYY
# Procedure, shortened: as §1
# ELF1 = ELF1 (Homo sapiens, UniProt P32519 1-619); details: protein: recombinant; tags: N-terminal GST; dsDNA, one strand shown
# Procedure, shortened: as §1
# EHF = target: T5, EHF (Homo sapiens, UniProt Q9NZC4 1-300); details: protein: recombinant; tags: N-terminal GST; dsDNA, one strand shown
# T5 sequence: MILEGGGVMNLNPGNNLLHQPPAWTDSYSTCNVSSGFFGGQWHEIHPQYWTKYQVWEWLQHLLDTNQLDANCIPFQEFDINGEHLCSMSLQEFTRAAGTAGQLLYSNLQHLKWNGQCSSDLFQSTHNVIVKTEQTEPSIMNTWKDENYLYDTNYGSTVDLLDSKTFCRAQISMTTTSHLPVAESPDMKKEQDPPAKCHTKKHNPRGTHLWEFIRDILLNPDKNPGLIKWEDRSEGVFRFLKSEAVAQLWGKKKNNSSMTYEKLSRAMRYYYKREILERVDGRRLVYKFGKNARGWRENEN
# Procedure, shortened: as §1
# SPI1 = SPI1 (Homo sapiens, UniProt P17947 1-270); details: protein: recombinant; tags: N-terminal GST; dsDNA, one strand shown
# Procedure, shortened: as §1
# SPIB = SPIB (Homo sapiens, UniProt Q01892 1-262); details: protein: recombinant; tags: N-terminal GST; dsDNA, one strand shown
# Procedure, shortened: as §1
# ELK3 = target: T6, ELK3 (Homo sapiens, UniProt P41970 1-407); details: protein: recombinant; tags: N-terminal GST; dsDNA, one strand shown
# T6 sequence: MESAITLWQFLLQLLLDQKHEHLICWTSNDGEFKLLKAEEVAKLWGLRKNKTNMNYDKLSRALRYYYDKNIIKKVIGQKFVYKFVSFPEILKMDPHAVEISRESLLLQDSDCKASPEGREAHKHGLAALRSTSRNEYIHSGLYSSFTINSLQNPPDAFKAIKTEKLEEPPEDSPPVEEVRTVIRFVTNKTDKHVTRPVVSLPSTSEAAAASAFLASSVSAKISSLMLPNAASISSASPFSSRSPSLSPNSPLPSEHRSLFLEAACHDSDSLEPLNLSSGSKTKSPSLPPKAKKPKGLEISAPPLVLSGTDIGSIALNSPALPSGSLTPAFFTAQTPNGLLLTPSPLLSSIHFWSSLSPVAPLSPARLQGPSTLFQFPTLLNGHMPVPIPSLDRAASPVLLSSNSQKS
# Procedure, shortened: as §1
# FEV = target: T7, FEV (Homo sapiens, UniProt Q99581 1-238); details: protein: recombinant; tags: N-terminal GST; dsDNA, one strand shown
# T7 sequence: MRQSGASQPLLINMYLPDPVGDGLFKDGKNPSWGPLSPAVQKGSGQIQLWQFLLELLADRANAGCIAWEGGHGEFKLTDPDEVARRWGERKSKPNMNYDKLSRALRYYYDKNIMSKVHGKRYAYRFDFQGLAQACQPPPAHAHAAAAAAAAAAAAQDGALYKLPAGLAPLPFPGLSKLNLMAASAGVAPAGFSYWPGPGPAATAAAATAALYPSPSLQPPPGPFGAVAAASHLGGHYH
# Procedure, shortened: as §1
# ETV5 = ETV5 (Homo sapiens, UniProt P41161 1-510); details: protein: recombinant; tags: N-terminal GST; dsDNA, one strand shown
# Procedure, shortened: as §1
# HSF1 = HSF1 (Homo sapiens, UniProt Q00613 1-529); details: protein: recombinant; tags: N-terminal GST; chain copies: 3; dsDNA, one strand shown
# Procedure, shortened: as §1
# SPIC = target: T8, SPIC (Homo sapiens, UniProt Q8N5J4 1-248); details: protein: recombinant; tags: N-terminal GST; dsDNA, one strand shown
# T8 sequence: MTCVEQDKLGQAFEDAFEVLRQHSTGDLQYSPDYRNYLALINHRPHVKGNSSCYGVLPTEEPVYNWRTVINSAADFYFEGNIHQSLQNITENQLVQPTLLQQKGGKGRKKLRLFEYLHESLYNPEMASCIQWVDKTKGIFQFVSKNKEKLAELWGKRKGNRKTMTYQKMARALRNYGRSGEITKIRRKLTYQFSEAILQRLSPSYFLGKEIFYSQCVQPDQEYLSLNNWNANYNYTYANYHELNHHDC
# Procedure, shortened: as §1
# ELF4 = ELF4 (Homo sapiens, UniProt Q99607 1-663); details: protein: recombinant; tags: N-terminal GST; dsDNA, one strand shown
# Procedure, shortened: as §1
# ELK4 = target: T9, ELK4 (Homo sapiens, UniProt P28324-2 1-405); details: protein: recombinant; tags: N-terminal GST; dsDNA, one strand shown
# T9 sequence: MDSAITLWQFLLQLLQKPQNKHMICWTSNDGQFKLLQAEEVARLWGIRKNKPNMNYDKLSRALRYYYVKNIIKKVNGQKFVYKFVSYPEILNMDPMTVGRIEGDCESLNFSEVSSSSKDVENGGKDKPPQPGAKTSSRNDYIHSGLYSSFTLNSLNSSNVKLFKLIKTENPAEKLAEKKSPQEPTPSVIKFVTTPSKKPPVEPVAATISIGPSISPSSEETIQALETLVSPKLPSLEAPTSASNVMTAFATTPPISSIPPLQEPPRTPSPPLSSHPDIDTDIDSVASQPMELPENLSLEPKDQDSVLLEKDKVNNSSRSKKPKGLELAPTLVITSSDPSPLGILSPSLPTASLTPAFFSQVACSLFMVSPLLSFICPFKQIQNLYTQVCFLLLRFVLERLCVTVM
# Procedure, shortened: as §1
# ETV2 = target: T10, ETV2 (Homo sapiens, UniProt O00321 1-342); details: protein: recombinant; tags: N-terminal GST; dsDNA, one strand shown
# T10 sequence: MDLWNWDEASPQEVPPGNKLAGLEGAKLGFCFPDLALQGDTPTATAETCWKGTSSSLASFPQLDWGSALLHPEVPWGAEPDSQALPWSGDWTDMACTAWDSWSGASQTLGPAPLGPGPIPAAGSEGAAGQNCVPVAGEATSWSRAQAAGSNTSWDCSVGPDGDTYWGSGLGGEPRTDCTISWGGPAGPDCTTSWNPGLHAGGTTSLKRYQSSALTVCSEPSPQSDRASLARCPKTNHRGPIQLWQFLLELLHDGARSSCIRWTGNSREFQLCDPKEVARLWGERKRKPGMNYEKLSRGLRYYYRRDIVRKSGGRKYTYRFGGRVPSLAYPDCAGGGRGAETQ
# Procedure, shortened: as §1
# ELF3 = target: T11, ELF3 (Homo sapiens, UniProt P78545 1-371); details: protein: recombinant; tags: N-terminal GST; dsDNA, one strand shown
# T11 sequence: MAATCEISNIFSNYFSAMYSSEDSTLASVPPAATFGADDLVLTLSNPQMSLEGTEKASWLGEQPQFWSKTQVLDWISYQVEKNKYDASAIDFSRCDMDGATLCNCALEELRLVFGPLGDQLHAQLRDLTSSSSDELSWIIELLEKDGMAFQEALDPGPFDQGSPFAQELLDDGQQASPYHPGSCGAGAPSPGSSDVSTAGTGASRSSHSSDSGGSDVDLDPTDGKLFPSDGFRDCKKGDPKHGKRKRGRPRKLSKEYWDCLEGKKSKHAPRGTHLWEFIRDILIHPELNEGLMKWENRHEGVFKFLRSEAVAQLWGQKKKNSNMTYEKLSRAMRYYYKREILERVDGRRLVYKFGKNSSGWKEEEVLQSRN
# Procedure, shortened: as §1
# CRX = CRX (Homo sapiens, UniProt O43186 1-299); details: protein: recombinant; tags: N-terminal GST; dsDNA, one strand shown
# Procedure, shortened: as §1
# ETV1 = ETV1 (Homo sapiens, UniProt P50549 1-477); details: protein: recombinant; tags: N-terminal GST; dsDNA, one strand shown
# Procedure, shortened: as §1
# Sequence of ETV1 (P50549 whole entry): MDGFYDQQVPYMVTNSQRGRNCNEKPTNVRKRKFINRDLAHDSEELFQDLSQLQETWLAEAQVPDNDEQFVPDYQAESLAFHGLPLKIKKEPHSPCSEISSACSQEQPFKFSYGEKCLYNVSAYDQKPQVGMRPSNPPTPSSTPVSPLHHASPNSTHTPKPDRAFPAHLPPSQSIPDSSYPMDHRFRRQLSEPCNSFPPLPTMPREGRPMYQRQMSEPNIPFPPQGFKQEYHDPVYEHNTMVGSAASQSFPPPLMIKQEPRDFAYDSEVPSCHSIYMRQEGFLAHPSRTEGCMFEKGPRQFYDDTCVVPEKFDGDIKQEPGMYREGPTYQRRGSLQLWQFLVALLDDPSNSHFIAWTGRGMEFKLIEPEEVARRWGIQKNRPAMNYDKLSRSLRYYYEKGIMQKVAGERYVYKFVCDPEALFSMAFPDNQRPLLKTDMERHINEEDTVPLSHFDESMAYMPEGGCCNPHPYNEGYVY
# Sequence of ELF4 (Q99607 whole entry): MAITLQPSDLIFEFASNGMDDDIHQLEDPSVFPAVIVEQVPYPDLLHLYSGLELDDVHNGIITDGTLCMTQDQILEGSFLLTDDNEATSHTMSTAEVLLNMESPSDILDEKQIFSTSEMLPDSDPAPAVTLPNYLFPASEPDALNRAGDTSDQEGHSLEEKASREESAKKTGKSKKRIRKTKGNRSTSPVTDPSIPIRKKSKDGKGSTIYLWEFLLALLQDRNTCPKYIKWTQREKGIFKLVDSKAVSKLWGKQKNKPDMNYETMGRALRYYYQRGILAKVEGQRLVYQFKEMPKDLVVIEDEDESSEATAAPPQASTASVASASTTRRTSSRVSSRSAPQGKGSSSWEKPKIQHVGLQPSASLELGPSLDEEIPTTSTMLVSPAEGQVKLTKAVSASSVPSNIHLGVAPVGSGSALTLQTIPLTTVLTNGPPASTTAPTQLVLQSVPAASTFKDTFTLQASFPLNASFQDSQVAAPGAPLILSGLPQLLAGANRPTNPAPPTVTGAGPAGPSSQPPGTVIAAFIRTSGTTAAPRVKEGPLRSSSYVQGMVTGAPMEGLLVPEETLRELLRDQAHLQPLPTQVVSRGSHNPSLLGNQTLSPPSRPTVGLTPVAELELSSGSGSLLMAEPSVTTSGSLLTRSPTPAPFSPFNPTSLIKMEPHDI
# Sequence of HSF1 (Q00613 whole entry): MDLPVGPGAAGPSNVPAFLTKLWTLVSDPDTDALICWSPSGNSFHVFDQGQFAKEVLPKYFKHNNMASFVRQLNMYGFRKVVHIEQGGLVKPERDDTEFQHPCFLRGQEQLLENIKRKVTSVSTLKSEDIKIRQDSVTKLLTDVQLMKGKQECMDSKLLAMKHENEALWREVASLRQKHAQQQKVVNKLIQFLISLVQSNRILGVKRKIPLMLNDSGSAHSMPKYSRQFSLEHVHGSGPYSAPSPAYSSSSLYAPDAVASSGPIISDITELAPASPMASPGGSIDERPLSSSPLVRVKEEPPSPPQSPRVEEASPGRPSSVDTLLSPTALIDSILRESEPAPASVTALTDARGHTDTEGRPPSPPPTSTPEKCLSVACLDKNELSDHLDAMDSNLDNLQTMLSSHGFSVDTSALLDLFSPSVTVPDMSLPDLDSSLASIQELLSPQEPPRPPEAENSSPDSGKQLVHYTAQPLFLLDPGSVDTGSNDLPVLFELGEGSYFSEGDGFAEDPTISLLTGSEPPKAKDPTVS
# Sequence of ETV5 (P41161 whole entry): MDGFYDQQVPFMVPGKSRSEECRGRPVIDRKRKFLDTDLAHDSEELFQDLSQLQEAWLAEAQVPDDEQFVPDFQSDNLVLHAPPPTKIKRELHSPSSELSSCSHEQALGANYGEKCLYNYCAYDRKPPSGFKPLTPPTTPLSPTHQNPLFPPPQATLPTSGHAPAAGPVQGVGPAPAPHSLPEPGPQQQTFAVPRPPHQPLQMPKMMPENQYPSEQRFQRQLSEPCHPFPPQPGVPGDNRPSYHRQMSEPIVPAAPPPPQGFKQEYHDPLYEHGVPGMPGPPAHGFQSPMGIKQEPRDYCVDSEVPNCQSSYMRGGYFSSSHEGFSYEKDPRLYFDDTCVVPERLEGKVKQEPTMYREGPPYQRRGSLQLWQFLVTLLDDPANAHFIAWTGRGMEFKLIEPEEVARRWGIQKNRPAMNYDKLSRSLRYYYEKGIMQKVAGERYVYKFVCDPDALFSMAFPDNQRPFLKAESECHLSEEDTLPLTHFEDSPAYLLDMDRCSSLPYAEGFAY
# Sequence of CRX (O43186 whole entry): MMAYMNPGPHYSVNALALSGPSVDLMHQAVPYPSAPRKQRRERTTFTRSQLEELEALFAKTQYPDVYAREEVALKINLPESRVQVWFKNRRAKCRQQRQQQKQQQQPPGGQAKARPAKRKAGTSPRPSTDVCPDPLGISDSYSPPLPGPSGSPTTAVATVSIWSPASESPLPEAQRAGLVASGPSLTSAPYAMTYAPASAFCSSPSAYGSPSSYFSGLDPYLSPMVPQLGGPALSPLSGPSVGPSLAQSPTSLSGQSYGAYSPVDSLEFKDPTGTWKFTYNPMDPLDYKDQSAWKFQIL
# Sequence of SPIB (Q01892 whole entry): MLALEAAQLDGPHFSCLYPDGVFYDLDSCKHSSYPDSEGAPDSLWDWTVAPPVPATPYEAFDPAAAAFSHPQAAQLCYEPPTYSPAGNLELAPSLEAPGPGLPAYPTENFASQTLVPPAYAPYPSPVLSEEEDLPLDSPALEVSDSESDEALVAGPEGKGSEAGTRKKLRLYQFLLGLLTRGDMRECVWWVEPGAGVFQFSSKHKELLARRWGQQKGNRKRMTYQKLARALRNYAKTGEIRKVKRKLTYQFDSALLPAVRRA
# Sequence of ELF1 (P32519 whole entry): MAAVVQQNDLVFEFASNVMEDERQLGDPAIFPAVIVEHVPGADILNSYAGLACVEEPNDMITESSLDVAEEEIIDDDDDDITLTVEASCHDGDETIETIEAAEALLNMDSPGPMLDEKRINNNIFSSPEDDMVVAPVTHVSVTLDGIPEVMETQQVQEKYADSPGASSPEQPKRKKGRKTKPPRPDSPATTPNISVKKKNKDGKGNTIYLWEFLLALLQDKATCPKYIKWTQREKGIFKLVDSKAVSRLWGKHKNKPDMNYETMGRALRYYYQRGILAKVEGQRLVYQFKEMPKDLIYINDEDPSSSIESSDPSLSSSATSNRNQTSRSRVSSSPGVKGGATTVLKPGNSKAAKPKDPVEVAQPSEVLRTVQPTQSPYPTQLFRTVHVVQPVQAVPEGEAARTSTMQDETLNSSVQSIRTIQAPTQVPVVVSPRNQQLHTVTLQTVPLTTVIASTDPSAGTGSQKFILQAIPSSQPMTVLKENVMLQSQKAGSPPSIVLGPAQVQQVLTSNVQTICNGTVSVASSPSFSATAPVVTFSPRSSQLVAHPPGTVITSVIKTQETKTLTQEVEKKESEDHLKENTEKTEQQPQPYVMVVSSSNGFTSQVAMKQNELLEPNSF
sequence,measurement,setting,value
ATGATC,binding signal,FLI1,"1.2 fold enrichment (6-mer frequency, TF over GST control)"
same,binding signal,ELK1,"1.17 fold enrichment (6-mer frequency, TF over GST control)"
same,binding signal,GABPA,"1.3 fold enrichment (6-mer frequency, TF over GST control)"
same,binding signal,ERG,"1.1 fold enrichment (6-mer frequency, TF over GST control)"
same,binding signal,ELF1,"1.22 fold enrichment (6-mer frequency, TF over GST control)"
same,binding signal,EHF,"1.28 fold enrichment (6-mer frequency, TF over GST control)"
same,binding signal,SPI1,"1.15 fold enrichment (6-mer frequency, TF over GST control)"
same,binding signal,SPIB,"1.18 fold enrichment (6-mer frequency, TF over GST control)"
same,binding signal,ELK3,"1.31 fold enrichment (6-mer frequency, TF over GST control)"
same,binding signal,FEV,"1.14 fold enrichment (6-mer frequency, TF over GST control)"
same,binding signal,ETV5,"1.24 fold enrichment (6-mer frequency, TF over GST control)"
same,binding signal,HSF1,"1.59 fold enrichment (6-mer frequency, TF over GST control)"
same,binding signal,SPIC,"1.38 fold enrichment (6-mer frequency, TF over GST control)"
same,binding signal,ELF4,"1.21 fold enrichment (6-mer frequency, TF over GST control)"
same,binding signal,ELK4,"1.16 fold enrichment (6-mer frequency, TF over GST control)"
same,binding signal,ETV2,"1.15 fold enrichment (6-mer frequency, TF over GST control)"
same,binding signal,ELF3,"1.19 fold enrichment (6-mer frequency, TF over GST control)"
same,binding signal,CRX,"1.74 fold enrichment (6-mer frequency, TF over GST control)"
same,binding signal,ETV1,"1.1 fold enrichment (6-mer frequency, TF over GST control)"
